The source of these data is PubChem BioAssay (Tox21).

The nature of experiment [1]: qHTS assay for small molecule agonists of the p53 signaling pathway (AID 651631; calls by dose curve; note: nearly all actives have a fitted effect of over 15% in size; note: potency is the fitted concentration of half-maximal effect). In outline: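 p53RE-bla HCT-116 cells; compounds 16 h, 37 °C; LiveBLAzer B/G FRET substrate 2 h RT; fluorescence intensity read-out, qHTS format.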
Background: In qHTS, concentration-response curves come from the screen itself.

The nature of experiment [2]: qHTS assay for small molecules that induce genotoxicity in human embryonic kidney cells expressing luciferase-tagged ATAD5 (AID 651632). Note: nearly all actives have a fitted effect of over 15% in size. An outline of the steps:
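Genotoxicity read-out via ATAD5-luciferase: HEK293T cells, 16 hr compound incubation at 37C, Amplite detection.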

A short description of experiment [3]: qHTS assay for small molecule agonists of the p53 signaling pathway - cell viability (AID 651633; calls by dose curve;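 note: p53RE-bla HCT reporter cells with a stable beta-lactamase p53 reporter; series mostly up to about 83 µM; nearly all actives have a fitted effect of over 30% in size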). In outline: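 p53RE-bla cells, seeded at 4,000 per well and rested 5 h at 37 C/5% CO2, received compounds in DMSO for 16 h at 37 C. CellTiter-Glo was then added, and luminescence was read after 30 min at room temperature to gauge cytotoxicity.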
Experiment [4] in a line: qHTS assay for small molecules that induce genotoxicity in human embryonic kidney cells expressing luciferase-tagged ATAD5 - cell viability (AID 651634; calls by dose curve; note: nearly all actives have a fitted effect of over 25% in size). In outline: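 Live-cell protease activity (CellTiter-Fluor, fluorescence) indicates viability. HEK293T cells with luciferase-tagged ATAD5; 15.5 hr compound treatment at 37C.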
Experiment [5] can be described thus: qHTS assay for small molecule disruptors of the mitochondrial membrane potential - cell viability (AID 720634; calls by dose curve;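 note: human HepG2 liver cancer cells; series mostly up to about 83 µM; nearly all actives have a fitted effect of over 20% in size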). In outline: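 Human hepatoma HepG2 cells were treated for 1 hr with test chemicals, then given m-MPI dye and CellTiter-Glo. Cell viability reflects luminescence proportional to cellular ATP.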
The nature of experiment [6]: qHTS assay for small molecule disruptors of the mitochondrial membrane potential (AID 720635). In outline:
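HepG2 cells (2,000/well) attached overnight at 37C, then took compound for 1 hr at 37C, 5% CO2. Mito-MPS dye was added for 30 min; fluorescence was read at 490/535 nm (monomers) and 540/590 nm (aggregates).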

Experiment [7] in a line: qHTS assay to test for compound auto fluorescence at 590 nm (red) in HepG2 cells (AID 720674). In outline: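 Intrinsic compound fluorescence in the red window (Ex/Em 540/590 nm) is measured in attached HepG2 cells exposed for 1 hr, DMSO vehicle as baseline, benchmarked to Rose Bengal sodium.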
Experiment [8] is described as follows: qHTS assay to test for compound auto fluorescence at 535 nm (green) in HepG2 cells (AID 720675).
A short description of experiment [9]: qHTS assay to test for compound auto fluorescence at 460 nm (blue) in HEK293 cells (AID 720678). In outline: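 Cells were seeded and left to adhere for 4-5 hr at 37C. Compounds were then pin-transferred. After an overnight incubation at 37C under 5% CO2, intrinsic fluorescence at 405/460 nm was measured and referenced to triamterene.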
The nature of experiment [10]: qHTS assay to test for compound auto fluorescence at 590 nm (red) in HEK293 cells (AID 720679). An outline of the steps: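 Each well held 2,000 HEK293 cells in medium containing 10% dialyzed FBS. Following 4-5 hr attachment at 37C, 23 nL test compound or DMSO was added; plates sat overnight, and red fluorescence (540/590nm) was recorded.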
The nature of experiment [11]: qHTS assay to test for compound auto fluorescence at 535 nm (green) in HEK293 cells (AID 720680).
A short description of experiment [12]: qHTS assay to test for compound auto fluorescence at 460 nm (blue) in HEK293 cell free culture (AID 720681). An outline of the steps: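 Test compounds were pinned into cell-free culture medium (DMEM with 10% FBS) and fluorescence was read directly at Ex/Em 405/460 nm. Signals were expressed as fluorescence equivalents of triamterene, with DMSO vehicle as control.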

Experiment [13] can be described thus: qHTS assay to test for compound auto fluorescence at 535 nm (green) in HEK293 cell free culture (AID 720682). An outline of the steps: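 Cell-free medium (DMEM, 10% FBS) receives compound or DMSO by pintool. Plate read directly at Ex 485/Em 535 nm. Signal converted to fluorescein equivalency.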
The nature of experiment [14]: qHTS assay to test for compound auto fluorescence at 590 nm (red) in HEK293 cell free culture (AID 720683). An outline of the steps:
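Tox21 10K library compounds were pinned into cell-free DMEM with 10% FBS and fluorescence was read at excitation 540 nm. Activity is expressed as Rose Bengal sodium equivalency.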

Experiment [15] is described as follows: qHTS assay to test for compound auto fluorescence at 590 nm (red) in HepG2 cell free culture (AID 720684). In outline:
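Measured in medium alone (MEM containing 10% FBS) following pintool addition of compound; emission at 590 nm with 540 nm excitation, referenced to Rose Bengal sodium.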

Experiment [16] in a line: qHTS assay to test for compound auto fluorescence at 460 nm (blue) in HepG2 cell free culture (AID 720685). An outline of the steps:
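Compound (23 nL) or DMSO pinned into cell-free MEM with 10% FBS; blue fluorescence read at 405/460 nm excitation/emission, expressed as auto-fluorescence equivalency to triamterene.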

A short description of experiment [17]: qHTS assay to test for compound auto fluorescence at 535 nm (green) in HepG2 cell free culture (AID 720686).
A short description of experiment [18]: qHTS assay to test for compound auto fluorescence at 460 nm (blue) in HepG2 cells (AID 720687). In outline: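 Cells (2,000/well in MEM with 10% FBS) attached overnight at 37 C, then were exposed to compound or DMSO for 1 hr at 37 C, 5% CO2. Fluorescence read at Ex/Em 405/460 nm, expressed as triamterene-equivalent signal.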
The target of experiment [19] is Glucocorticoid receptor (Homo sapiens) (UniProt P04150). In words: qHTS assay to identify small molecule agonists of the glucocorticoid receptor (GR) signaling pathway (AID 720691; active = well fitted activation curve with a large enough effect in the signal ratio in the repeat runs, not every such curve was filed as active; inconclusive = weak or mixed curves, or effect the other way; inactive = no such curve, though single readings can be large or run the other way; the % refers to the signal ratio; note: potency is the fitted concentration of half-maximal effect). An outline of the steps:
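Beta-lactamase reporter activity, read as fluorescence intensity, was measured in GR-bla HeLa cells exposed to compounds for 18 h at 37 C and then loaded with LiveBLAzer B/G FRET substrate for 2 h at room temperature.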

Experiment [20] shares this target. Kind of experiment: qHTS assay to identify small molecule antagonists of the glucocorticoid receptor (GR) signaling pathway (AID 720692; active = well fitted inhibition curve with a large enough effect in the signal ratio in the repeat runs, not every such curve was filed as active; inconclusive = weak or mixed curves, or effect the other way; inactive = no such curve, though single readings can be large or run the other way; the % refers to the signal ratio). In outline: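 Fluorescence from cleaved LiveBLAzer B/G FRET substrate reports GRE-driven beta-lactamase in HeLa cells; compounds are tested against 5 nM dexamethasone (final) over 18 h at 37 C, substrate incubation 2 h at room temperature.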

The structures appear in SMILES notation. Where “and” joins values, the source holds several entries; their conditions need not be identical. Identical values can stand only once. Unmarked numbers belong to inactive results. Calls of active or inactive are those of the source. Unless noted, calls come from the whole dose curve; as a rule, active = well fitted curve in the direction sought with a large enough effect in the repeat runs; inconclusive = weak or mixed curves; inactive = no such curve, though single readings can be large; an effect the other way counts as inactive or inconclusive.

Sequence of Glucocorticoid receptor (Homo sapiens) (P04150 whole entry, looked up): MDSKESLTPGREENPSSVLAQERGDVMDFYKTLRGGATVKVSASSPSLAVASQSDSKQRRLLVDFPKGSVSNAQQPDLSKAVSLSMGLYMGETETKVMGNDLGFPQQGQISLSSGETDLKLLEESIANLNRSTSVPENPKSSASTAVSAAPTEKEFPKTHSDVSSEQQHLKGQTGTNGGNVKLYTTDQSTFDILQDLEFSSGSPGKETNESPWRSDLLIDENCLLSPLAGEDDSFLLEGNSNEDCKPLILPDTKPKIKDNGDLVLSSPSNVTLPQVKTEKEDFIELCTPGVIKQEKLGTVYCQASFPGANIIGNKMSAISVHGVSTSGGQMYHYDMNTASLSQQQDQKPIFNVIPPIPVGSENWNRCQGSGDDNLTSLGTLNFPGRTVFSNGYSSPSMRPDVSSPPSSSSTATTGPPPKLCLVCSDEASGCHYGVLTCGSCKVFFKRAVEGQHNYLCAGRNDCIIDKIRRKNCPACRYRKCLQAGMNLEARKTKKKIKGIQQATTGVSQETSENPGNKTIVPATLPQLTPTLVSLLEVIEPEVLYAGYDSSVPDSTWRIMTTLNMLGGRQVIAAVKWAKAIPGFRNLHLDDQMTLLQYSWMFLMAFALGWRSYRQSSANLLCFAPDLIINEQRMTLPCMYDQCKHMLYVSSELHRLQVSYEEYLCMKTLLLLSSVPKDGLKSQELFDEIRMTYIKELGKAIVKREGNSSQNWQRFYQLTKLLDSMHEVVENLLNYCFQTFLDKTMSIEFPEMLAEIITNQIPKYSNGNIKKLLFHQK

`CC(=O)NC(Cc1ccccc1)C(=O)O` (stereo not drawn): the Potency entry in experiment [1], in [2], in experiment [3], in experiment [4], in experiment [5] and in experiment [6] was “inactive” in each case. Moreover, the Potency result in [9], in experiment [12], in experiment [16], in experiment [18], in experiment [19] and in [20] was “inactive” in each case. Moreover, the outcome in experiment [7], in experiment [8], in experiment [10], in experiment [11], in [13] and in [14] was inactive. In addition, the compound was classed as inactive in [15] and in [17].

For `CCCCCCCCCCCCCCCCCCOCC(O)CO` (stereo not drawn), the Potency entry in experiment [1], in experiment [2], in experiment [3], in [4], in [5] and in [6] was “inactive” in each case. For the same compound, the Potency result in [9], in [12], in experiment [16] and in experiment [18] was “inactive” in each case. Moreover, the outcome in [7], in experiment [8], in experiment [10], in experiment [11], in experiment [13] and in experiment [14] was inactive. Further, the compound was called inactive in experiment [15] and in experiment [17]. Besides, the Potency in experiment [19] was 952 nM [inconclusive] (active).

Take `CO[Si](CCCNCCC[Si](OC)(OC)OC)(OC)OC`: the Potency entry in experiment [1], in experiment [2], in experiment [3], in experiment [4], in [5] and in experiment [6] was “inactive” each time. Moreover, the Potency result in [9], in experiment [12], in [16], in experiment [18] and in experiment [20] was “inactive” each time. Further, the compound was called inactive in [7], in experiment [8], in [10], in experiment [11], in [13] and in experiment [14]. The compound was called inactive in experiment [15] and in experiment [17].

`C=C(C)C1CC=C(C)C(O)C1` (stereo not drawn): the Potency result in [1], in experiment [2], in experiment [3], in experiment [4], in [5] and in experiment [6] was “inactive” throughout. Besides, the Potency entry in experiment [9], in [12], in [16], in [18] and in [19] was “inactive” each time. Further, the outcome in experiment [7], in experiment [8], in [10], in [11], in [13] and in experiment [14] was inactive. Further, the compound was classed as inactive in experiment [15] and in experiment [17].

With `Nc1nc(F)nc2c1ncn2[C@@H]1O[C@H](CO)[C@@H](O)[C@@H]1O`, the Potency in experiment [1] was 13.3 µM (active) and 8.41 µM (active). The Potency result in experiment [2], in experiment [3], in experiment [4], in [5], in experiment [6] and in experiment [9] was “inactive” throughout. In addition, the Potency entry in [12], in experiment [16], in experiment [18], in experiment [19] and in experiment [20] was “inactive” in each case. Further, the result in [7], in experiment [8], in experiment [10], in experiment [11], in [13] and in experiment [14] was inactive. Moreover, the result in experiment [15] and in experiment [17] was inactive.

As for `COc1cccc(Br)c1`, the Potency entry in [1], in [2], in experiment [3], in experiment [4], in experiment [5] and in [6] was “inactive” in each case. The Potency entry in experiment [9], in experiment [12], in experiment [16] and in [18] was “inactive” each time. The compound was called inactive in experiment [7], in [8], in experiment [10], in [11], in experiment [13] and in experiment [14]. In addition, the compound was classed as inactive in experiment [15] and in [17].

On to `COCc1ccc(COC)cc1`, for which the Potency entry in experiment [1], in [2], in experiment [3], in experiment [4], in experiment [5] and in [6] was “inactive” throughout. Moreover, the Potency result in experiment [9], in experiment [12], in experiment [16] and in experiment [18] was “inactive” each time. Also, the call in [7], in experiment [8], in experiment [10], in experiment [11], in experiment [13] and in experiment [14] was inactive. Also, the outcome in experiment [15] and in experiment [17] was inactive.
